Laboratory results: the supplement of paper PMC11417369
± gives the standard deviation of the averaged measurements. Whole data set: some 25,000 sequences, median “ln(normalized median fluorescence intensity)” near 8.6, cut for the highest 2% near 10. The full list was thinned out, with the highest values kept by preference.

Test system: PfAP2-EXP AP2 domain (GST-tagged)
Assay: gcPBM binding intensity (ln(normalized median fluorescence intensity)); higher = stronger DNA binding
Outline: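 An Agilent 4 × 180k array of primer-extended double-stranded 36-bp intergenic genomic probes, with negative controls, was incubated for 1 h with GST-tagged P. falciparum DNA-binding domains expressed in E. coli. Alexa488 anti-GST antibody detected bound protein, scanned at 488 nm. Binding intensity is the highest Masliner-normalised natural-log median intensity across replicate spots of either probe orientation.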

Sequence | gcPBM binding intensity (ln)
AAAGGAAAAGTTGACTGTACATAAGTAAAAAATAAT [XGTACX_site788] | 9.15 ± 0.42
ATATTTTATACTTGCACACAAAATATATTAAAATGG [CACACA_site5139] | 8.47 ± 0.4
TACATAAACTTTATAACACACACTTATATATATATA [CACACA_site1106] | 9.86 ± 0.18
CCACTAATAAATATTACACACATATAGATTTATATT [CACACA_site7465] | 8.41 ± 0.44
TAAATATATATATACACACACATACACAAAAAAAAA [CACACA_site3580] | 8.73 ± 0.42
TCCATATTTGTTCACACACACACATATTTATATATA [CACACA_site3570] | 8.84 ± 0.42
CTGAAGAAACTACAACGTACAAAATATGTATATATT [XGTACX_site3779] | 8.55 ± 0.4
ATATATAATTAATTTTGTACACATAAAAAAAAAAAT [XGTACX_site6647] | 8.59 ± 0.42
ATAGGTAATAATAATACACACGGTGAAATATAGATG [CACACA_site9336] | 8.88 ± 0.47
TATGTACAAATATGTACACACACACCGATATATATA [CACACA_site4487] | 8.76 ± 0.18
ATTTAGAAATATATTTGTACATATATATATATATAT [XGTACX_site7129] | 10.2 ± 0.35
ACCGGTGGAACGTTTTGTACATATATAATAATATAT [XGTACX_site2143] | 8.62 ± 0.5
AAATTTATAAAGAACACACACATATAAATATAAATA [CACACA_site6174] | 8.93 ± 0.49
TCCCTAGTATACCTTAGTACATATATTATTTTGCAC [XGTACX_site2174] | 8.98 ± 0.11
AAAAAAAAAAAAAATATATATATATATATATATATA [CACACA_negctrl_site540] | 10.2 ± 0.2
TATATATATATATATGCATGCCATATGATATATATA [TGCATGCA_site109] | 10.3 ± 0.27
GTCCAATAAGGAAGAGTGCAAAAATTAAATAATATA [GTGCAC_site9751] | 8.76 ± 0.28
TTTTATGTTCTTAATGCACACTTATAAGTATCTTAT [CACACA_site4895] | 9.07 ± 0.21
TATTTTCCATGAGGTAGTACACATTAAAAAATCGTT [XGTACX_site6887] | 8.44 ± 0.29

Sequence | gcPBM binding intensity (ln)
ATATTTTAATTATAAAGTACATAAAAATATATAAAC [XGTACX_site6705] | 8.58 ± 0.3
ATATATTTATATTTGTGTACATATTTATTATATTTA [XGTACX_site404] | 8.46 ± 0.28
GTATGTATGTATATATGTACACATTATTATTTAATG [XGTACX_site5802] | 8.78 ± 0.11
TATATACGCAAACACACACACACATACACCCACATA [CACACA_site1724] | 8.59 ± 0.44
TATTTTTCCATTGGGGGTACATGTGTTATATTTATT [XGTACX_site5914] | 10.4 ± 0.76
CATGTTCATCAGAACGCACACATAATGGTTTACTTA [CACACA_site898] | 8.47 ± 0.3
ACATATTAAAATATATGTACATAAAATATGAAAAAA [XGTACX_site5869] | 8.82 ± 0.3
TAGAAAAAAATAGATGCATGCAATGAATGAATAATA [TGCATGCA_site14] | 10.3 ± 0.17
CATACATACGGACACACACACATATATATATATATA [CACACA_site5598] | 10.2 ± 0.41
TATATATATATATACACACACACACCCATATATATA [CACACA_site2538] | 10.2 ± 0.24
TTATTTTATCACACATGTACATATGTTAATTTTTTT [XGTACX_site5598] | 8.84 ± 0.33
TCTATAAAGGAATATACACACATATATATATATATA [CACACA_site410] | 10 ± 0.26
ATAAATATATATATAGTGCATATAAGCCACCTTCAA [GTGCAC_site9628] | 8.86 ± 0.014
CATATTCCCCCCCACACACACACACGCATACATACC [CACACA_site7148] | 11.1 ± 0.19
AAAACATACATATATACACACATATATATATATATA [CACACA_site1852] | 10.2 ± 0.23
TAACAAAACATAGATTGTACATATTATAAATGTATA [XGTACX_site1543] | 8.46 ± 0.38
AAAAAAAAAAAATATACACACACATATATATATATA [CACACA_site9123] | 10 ± 0.45
ATATATTTTAATTGTTGTACATATTAAATAAATAGG [XGTACX_site2311] | 8.47 ± 0.49
TGGATTTTGTATTAATGTACATATATATATATATAT [XGTACX_site4442] | 10.2 ± 0.51

Sequence | gcPBM binding intensity (ln)
ATGTATATATATATATGTACATATTTTTTATATGTA [XGTACX_site441] | 8.29 ± 0.25
AACACATACAGATATGCACACATTTTATTCCATTAT [CACACA_site5565] | 8.84 ± 0.34
ATATTAGATTAATTTACACACAGAAAATGAGATTTT [CACACA_site541] | 8.21 ± 0.36
TACAAAAAAATAAATAATAAAAAAAAATATATATAA [XGTACX_negctrl_site344] | 8.38 ± 0.38
TTTAAGCAAAAACACACACACATATATATATATATA [CACACA_site349] | 10.1 ± 0.41
TATAATCATAAATACACACACATATATATATATATA [CACACA_site5224] | 10.2 ± 0.42
AAAAAAAAAAAAAAAACACACATATATATATATATA [CACACA_site2436] | 10.4 ± 0.11
TATATAGTAATTTATTCACACAATTGGCACACCTCA [CACACA_site4679] | 8.71 ± 0.35
ATTCTACCACGCGATATACACACTTGTAGACATCTT [CACACA_site188] | 8.97 ± 0.49
TATATATATAAATACACACACACATATATATATATA [CACACA_site4585] | 10 ± 0.16
TTATATTTTTACAAGAGTACATATATATATATATAT [XGTACX_site5383] | 10.2 ± 0.31
CACCCACACCAACACACACACATATATAATATATAT [CACACA_site595] | 8.81 ± 0.39
TATATATATTAATTTATTTATTTGTTTATTTATTTA [CACACA_negctrl_site185] | 8.41 ± 0.18
AAGAAATAAATACATACACACATATATAAATAAATA [CACACA_site7559] | 8.68 ± 0.18
TATGTATATTTTAATTGTACGTGTATGGTTGTAAAT [XGTACX_site8738] | 8.79 ± 0.38
TTTAAAATTATAAGGATTAAAAAAAAAAAAAATAAA [CACACA_negctrl_site114] | 8.27 ± 0.45
ATAATAAAATAAATCACACATAATATAATGTAATAT [CACACA_site6144] | 8.44 ± 0.3
TATATACTCAAACACACACACACATACACAGACATA [CACACA_site5025] | 8.77 ± 0.57
AGAAGGATATTATGAAGTACACATATTGTATATGGT [XGTACX_site7503] | 8.47 ± 0.35
